Cruzain noTriton: qHTS Assay for Promiscuous and Specific Inhibitors of Cruzain (without detergent); Potency, µM, inactives show max response, negative = inhibition, actives largely listed as inhibitors; purified cruzain, Z-FR-AMC fluorescence, no detergent; hit rate 2.3% among 200,000;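 note: plate controls were enzyme without inhibitor for no effect and buffer without enzyme for full effect; nearly all actives have a fitted effect of over 40% in size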
Target sequence (P25779 123-467 limits assumed): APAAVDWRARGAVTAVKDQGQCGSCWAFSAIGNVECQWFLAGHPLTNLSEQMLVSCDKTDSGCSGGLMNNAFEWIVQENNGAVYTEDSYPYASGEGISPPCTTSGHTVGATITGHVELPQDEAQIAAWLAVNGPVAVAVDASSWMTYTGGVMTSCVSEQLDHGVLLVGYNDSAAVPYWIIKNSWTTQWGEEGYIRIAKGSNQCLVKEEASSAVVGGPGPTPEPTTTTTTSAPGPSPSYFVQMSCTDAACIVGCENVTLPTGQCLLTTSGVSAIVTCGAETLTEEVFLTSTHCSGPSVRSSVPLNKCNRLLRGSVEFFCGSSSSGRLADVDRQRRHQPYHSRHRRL
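Purified cruzain at 1.5 nM, pre-incubated 15 min with compound at room temperature in 100 mM sodium acetate pH 5.5, 5 mM DTT, 0.00005% Triton X-100. Reaction started with 2 uM Z-FR-AMC; AMC fluorescence increase over 60 s gives rate.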
Cruzain inh Det: qHTS Assay for Promiscuous and Specific Inhibitors of Cruzain (with detergent) | purified cruzain, Z-FR-AMC fluorescence, 0.01% Triton | AID 1478, 2009 | hit rate 0.43% among 200,000 | Cruzipain (Trypanosoma cruzi), P25779 | Potency, µM, for inactives: max response, negative = inhibition, hits mostly inhibitors;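 note: plate controls were neutral wells for no effect and buffer without enzyme for full effect; nearly all actives have a fitted effect of over 40% in size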
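Steps: dispense cruzain (1.5 nM final) in acetate buffer pH 5.5 with DTT and 0.01% Triton X-100; pin-transfer compounds; incubate 15 min RT; add Z-FR-AMC (2 uM final); read fluorescence every 30 s, using the 60 s intensity change.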
An asterisk follows results filed as active; ? = inconclusive. In the library only some 2.6% were active in any assay of this set; here they are far more common. Calls come from the whole dose curve; as a rule, active = well fitted curve in the direction sought with a large enough effect; inconclusive = small, poorly fitted or top-dose-only effect, or another doubt; inactive = no such curve, though single readings can be large; an effect the other way counts as inactive or inconclusive. Potency is the fitted concentration of half-maximal effect.

SMILES	Cruzain noTriton	Cruzain inh Det
CCOc1ccc(NC(=O)Cn2c3ncccc3c(=O)n2-c2ccc(CC)cc2)cc1	11.0%	0.1%
CN(C)S(=O)(=O)c1cccc(NC(=S)N/N=C/C(c2ccccc2)c2ccccc2)c1	31.6µM*	-4.8%
CCCc1ccc(Oc2coc3cc(OCC(=O)Nc4ccccc4C)ccc3c2=O)cc1	5.8%	-3.5%
Cc1cc(N2CCCCC2)nc2ccc(NC(=O)c3cccc(Cl)c3)cc12	-11.3%	-10.2%
O=C(Nc1ccc(OCc2ccccc2)cc1)c1cccc([N+](=O)[O-])c1	-29.6%	-2.0%
Cc1ccc(Cl)cc1NC(=O)Cn1c(=O)n(Cc2ccc(C(=O)NCc3ccc4c(c3)OCO4)cc2)c(=O)c2ccccc21	-21.8%	-2.2%
O=c1[nH]cnc2c1ncn2C1CC(O)C(CO)O1 (stereo not drawn)	1.2%	4.3%
Clc1ccc(-c2nnc3sc(-c4ccc(Br)o4)nn23)c(Cl)c1	20µM*	-0.6%
Cc1cccc(CC2S/C(=N/c3ccccn3)NC2=O)c1 (stereo not drawn)	1.4%	1.2%
Cc1cc(C(=O)CSc2nnnn2C)c(C)n1CCc1ccc(F)cc1	25.1µM*	6.2%
Cc1ccc(/C=C/C(=O)Nc2nc(-c3cccs3)ns2)cc1	?	-3.9%
Cc1ccc(-c2nc3ccccc3o2)cc1NC(=S)NC(=O)/C=C/c1ccco1	?	-1.9%
COc1ccc(C2c3cccn3CCN2S(=O)(=O)c2ccc([N+](=O)[O-])cc2)cc1 (stereo not drawn)	25.1µM*	-3.2%
O=Nc1ccc(Nc2ccccc2)cc1	7.94µM*	7.08µM*
COc1ccc(C=C(c2ccc(OC)cc2)c2ccc(OC)cc2)cc1	12.6µM*	-21.5%
CC(C)c1ccc(C(=O)Nc2cccc3cccnc23)cc1	-12.7%	-6.5%
Cn1cccc1-c1nc2ccc(NC(=O)c3ccco3)cc2[nH]1	-4.0%	-9.6%
CCCC/C=C/C(NC(=O)c1ccco1)c1ccccc1 (stereo not drawn)	-3.9%	-2.6%
Cc1cccc(NC(=O)Cn2c(=O)n(Cc3ccc4c(c3)OCO4)c(=O)c3ccccc32)c1	20µM*	-6.0%
C(=N\Nc1nc2ccccc2[nH]1)/c1c[nH]c2ccccc12	15.8µM*	?
O=C(O)c1cc(=O)c2ccc(Cl)cc2[nH]1	3.9%	5.5%
C=CCSc1nc2sc(-c3ccccc3)cc2c(=O)n1N	31.6µM*	-4.9%
Cc1ccc(OCCCn2c(CCNC(=O)C3CCCCC3)nc3ccccc32)c(C)c1	-2.7%	2.51µM*
CN(C)c1cccc(C(=O)OC(C(=O)Nc2ccc([N+](=O)[O-])cc2Br)c2ccccc2)c1 (stereo not drawn)	15.8µM*	-1.7%
O=C(CNC(=O)c1ccco1)OCC(=O)c1cccc2ccccc12	-20.1%	-7.0%
SMILES	Cruzain noTriton	Cruzain inh Det
CCOc1ccccc1C(=O)N1CCCCC1CCN1CCOCC1 (stereo not drawn)	-15.6%	-0.9%
Cc1cc(NS(=O)(=O)c2ccc(Nc3nc(-c4sc(NC(=O)c5ccccc5)nc4C)cs3)cc2)no1	6.31µM*	-11.4%
Cc1nc(-c2ccccc2)sc1-c1ccc(SCC(=O)Nc2ccc(F)cc2F)nn1	-2.5%	-0.6%
CCOc1ccc(-c2nnc(SCC(=O)NCCC(C)C)nc2-c2ccc(OCC)c(OC)c2)cc1OC	14.3%	-1.8%
CCCCC(=O)Nc1nc(C)c(-c2csc(Nc3cc(Cl)ccc3OC)n2)s1	10µM*	0.5%
COc1ccccc1NS(=O)(=O)c1cc([N+](=O)[O-])ccc1N/N=C/c1c[nH]c2ccccc12	10µM*	5.5%
COC(=O)c1ccc(C(=O)Nc2cc(Cl)ccc2Cl)cc1NC(=O)c1ccc(N(C)C)cc1	3.16µM*	-4.8%
CN1C(=O)C2(SCC(=O)N2c2cccc(C(F)(F)F)c2)c2ccccc21 (stereo not drawn)	?	-6.2%
CCCCNc1ccc(-c2nc(-c3ccco3)no2)cc1[N+](=O)[O-]	?	-14.9%
Cc1ccc(C(=O)c2oc3ccccc3c2NC(=O)c2cc(-c3ccc(Cl)cc3)on2)cc1	4.7%	-0.5%
COc1cccc(C(=O)Nc2cc(C(=O)NCCc3ccccc3)ccc2Cl)c1	1.0%	2.4%
COC(=O)C1=C(C)OC(N)=C(C#N)C1c1c(C)nn(-c2ccccc2)c1Cl (stereo not drawn)	-12.3%	-2.5%
O=C(CCC(=O)OCC(=O)c1ccc(Cl)cc1)Nc1ccc(Oc2ccccc2)cc1	?	-0.1%
CC/C=C\C/C=C\C/C=C\C/C=C\C/C=C\C/C=C\CCC(=O)NCC(=O)O	-4.3%	-5.6%
COc1cccc(CNC(=O)Cc2c(C)c3c(cc(C)c4c(C)c(C)oc43)oc2=O)c1	-2.3%	0.8%
O=C(Nc1nc2ccccc2s1)c1cccn(Cc2ccccc2)c1=O	-15.9%	-1.1%
COc1ccccc1NC(=O)CN1C(=O)C2(SCC(=O)N2c2ccc(F)c(F)c2)c2ccccc21 (stereo not drawn)	15.8µM*	-5.2%
COC(=O)c1ccccc1NC(=O)c1ccc(COc2cccc3ccccc23)o1	15.8µM*	-1.4%
Cc1ccc(C(=O)NCc2ccc(F)cc2)cc1NC(=O)c1nsc2ccccc12	?	-1.3%
O=c1oc(-c2cccs2)nc2sc3c(c12)CCC3	12.6µM*	0.9%
COc1cc(-c2noc(-c3ccc(N(C)C)c([N+](=O)[O-])c3)n2)cc(OC)c1OC	25.1µM*	-6.7%
COc1ccc(-c2cc3nc(-c4ccccc4)cc(N4CCC5(CC4)OCCO5)n3n2)cc1	?	22.4µM*
Cc1cccc(N2CCN(C(c3ccc(F)cc3)c3nnc(-c4ccccc4)o3)CC2)c1C (stereo not drawn)	?	-2.5%
COC(=O)/C=c1/s/c(=C(/C#N)C(=O)NCc2ccccc2)n(-c2ccccc2)c1=O	?	1.2%
CCCn1cc(S(=O)(=O)c2ccc(OCC)cc2)c(=O)c2cc(C)ccc21	-4.8%	-3.0%
SMILES	Cruzain noTriton	Cruzain inh Det
COc1ccc(C2=C(C)C(=O)N(Cc3ccc(C(=O)NC(C)c4ccccc4)cc3)S2(=O)=O)cc1 (stereo not drawn)	15.8µM*	-10.2%
CCC(=O)Nc1ccc(-c2cc(-c3ccccc3)nc(-c3ccc(NC(=O)CC)cc3)n2)cc1	5.1%	4.5%
Cc1ccccc1NC(=O)c1c(C)oc2ccc(O)c(CN3CCCCCC3)c12	-22.3%	-4.2%
CC(C)c1nc2ccc(C(=O)NCc3ccc(N(C)C)cc3)cc2o1	-2.6%	-0.3%
N#CC1=C(S)N=C(N)C(c2nc(-c3ccccc3)cs2)C12CCCCC2 (stereo not drawn)	-0.2%	0.5%
O=S(=O)(O)C(c1ccccc1)[C@@H](O)c1ccccc1 (stereo partly drawn)	4.8%	-1.0%
Cc1nc2c(c(C)c1CCC(=O)Nc1cccc(C(F)(F)F)c1)c(=O)n(C)c(=O)n2C	0.7%	1.1%
O=C(CCCCn1c(=O)c2ccccc2n(Cc2ccccc2Cl)c1=O)NCc1ccc2c(c1)OCO2	-9.4%	-1.4%
CCOc1ccc(-c2nc(SC(C(C)=O)C(=O)N(C)C)c3c(=O)n(C)c(=O)n(C)c3n2)cc1 (stereo not drawn)	-2.1%	3.6%
O=C(COc1ccc2ccccc2c1)Nc1cccc(C(=O)Nc2ccccc2C(=O)O)c1	?	31.6µM*
CCC(=O)Nc1nc(C)c(-c2csc(Nc3ccc(S(=O)(=O)Nc4cc(C)on4)cc3)n2)s1	-17.8%	-0.9%
COc1cc(SC)ccc1C(=O)Nc1ccc(S(=O)(=O)Nc2nccc(C)n2)cc1	0.9%	-0.1%

Compound activity deposited in PubChem by National Center for Advancing Translational Sciences (NCATS).
